# Inconclusive results are not listed. Active and inactive are the calls of the source. How the source made its calls: active means hit-call score of the fitted dose curve at least 0.9, where 1 is the maximum; inconclusive means response in the unintended direction; inactive means score below 0.9.
# Columns and labels:
# [1] = target: D(1A) dopamine receptor (Homo sapiens) (UniProt P21728); test: NVS_GPCR_hDRD1: NovaScreen (NVS) G Protein-Coupled Receptor Assay for human Dopamine Receptor D1 (DRD1) (AID 2283269)
# D(1A) dopamine receptor (Homo sapiens), sequence (P21728 whole entry, looked up): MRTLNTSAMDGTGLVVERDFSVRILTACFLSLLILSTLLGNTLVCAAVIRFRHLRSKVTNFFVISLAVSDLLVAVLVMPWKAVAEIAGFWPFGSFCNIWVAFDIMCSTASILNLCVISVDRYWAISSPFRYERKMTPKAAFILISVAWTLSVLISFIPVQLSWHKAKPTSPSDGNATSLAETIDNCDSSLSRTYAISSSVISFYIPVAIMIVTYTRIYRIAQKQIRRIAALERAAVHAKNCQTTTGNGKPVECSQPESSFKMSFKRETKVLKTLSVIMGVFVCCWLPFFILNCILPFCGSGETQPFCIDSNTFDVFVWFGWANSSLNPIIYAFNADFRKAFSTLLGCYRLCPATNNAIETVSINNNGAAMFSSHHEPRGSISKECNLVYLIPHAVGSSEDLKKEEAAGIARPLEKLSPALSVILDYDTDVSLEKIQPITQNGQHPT
# In short: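 Cell-free radioligand binding to human DRD1 from HEK293 membranes, read 1 h after dosing by filter-based scintillation counting. Loss of signal versus DMSO baseline marks displacement. Primary screen at 25 uM single concentration in duplicate; actives followed up in concentration series.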
# [2] = target: Muscarinic acetylcholine receptor M5 (Homo sapiens) (UniProt P08912); test: NVS_GPCR_hM5: NovaScreen (NVS) G Protein-Coupled Receptor Assay for human Muscarinic, M5 Receptor (AID 2283275)
# Muscarinic acetylcholine receptor M5 (Homo sapiens), sequence (P08912 whole entry, looked up): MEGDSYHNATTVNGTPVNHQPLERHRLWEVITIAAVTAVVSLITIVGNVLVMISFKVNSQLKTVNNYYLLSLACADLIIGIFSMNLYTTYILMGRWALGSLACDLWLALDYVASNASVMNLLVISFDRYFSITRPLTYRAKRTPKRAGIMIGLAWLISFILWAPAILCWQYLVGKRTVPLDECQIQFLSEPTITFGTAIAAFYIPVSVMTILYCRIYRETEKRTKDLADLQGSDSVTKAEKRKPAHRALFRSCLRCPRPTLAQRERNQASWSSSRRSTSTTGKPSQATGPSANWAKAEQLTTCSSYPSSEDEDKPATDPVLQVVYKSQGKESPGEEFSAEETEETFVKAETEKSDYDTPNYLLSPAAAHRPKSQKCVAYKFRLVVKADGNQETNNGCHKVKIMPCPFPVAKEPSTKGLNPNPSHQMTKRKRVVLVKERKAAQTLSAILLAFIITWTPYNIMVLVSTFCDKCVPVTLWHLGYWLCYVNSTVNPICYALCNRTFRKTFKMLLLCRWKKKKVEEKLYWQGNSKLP
# In short: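 Radioligand displacement on CHO-derived membrane preparations, 1 h, filter-based scintillation counting. Single-concentration duplicate screen at 25 uM; hits (e.g. 30% inhibition) retested in singleton concentration-response up to 50 uM. Loss of binding fitted versus DMSO.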
# [3] = target: human Endothelin Receptor Type B (ETB), EDNRB (gene 1910) (UniProt P24530); test: NVS_GPCR_hETB: NovaScreen (NVS) G Protein-Coupled Receptor Assay for human Endothelin Receptor Type B (ETB) (AID 2283267)
# human Endothelin Receptor Type B (ETB), EDNRB (gene 1910), sequence (P24530 whole entry, looked up): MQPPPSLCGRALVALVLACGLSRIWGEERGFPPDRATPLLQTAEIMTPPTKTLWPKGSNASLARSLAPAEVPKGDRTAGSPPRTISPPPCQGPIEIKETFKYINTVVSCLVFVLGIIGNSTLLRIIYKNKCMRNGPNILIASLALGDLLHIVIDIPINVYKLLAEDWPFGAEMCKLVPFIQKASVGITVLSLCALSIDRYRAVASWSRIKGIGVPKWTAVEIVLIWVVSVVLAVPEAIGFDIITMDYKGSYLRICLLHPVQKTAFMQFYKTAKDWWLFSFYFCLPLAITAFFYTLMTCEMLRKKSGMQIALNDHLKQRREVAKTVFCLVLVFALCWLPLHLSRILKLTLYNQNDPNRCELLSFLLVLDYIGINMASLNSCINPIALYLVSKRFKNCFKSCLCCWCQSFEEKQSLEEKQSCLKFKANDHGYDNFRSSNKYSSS
# In short: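 Human astrocytoma cell membranes; radioligand competitive binding read by filter scintillation counting 4 hours after dosing. Single-concentration duplicate screen at 25 uM, then singleton concentration-response up to 50 uM; loss of signal versus DMSO.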
# [4] = target: human Leukotriene B4 Receptor 1 (LTB4-BLT1), LTB4R (gene 1241) (UniProt Q15722); test: NVS_GPCR_hLTB4_BLT1: NovaScreen (NVS) G Protein-Coupled Receptor Assay for human Leukotriene B4 Receptor 1 (LTB4-BLT1) (AID 2283271)
# human Leukotriene B4 Receptor 1 (LTB4-BLT1), LTB4R (gene 1241), sequence (Q15722 whole entry, looked up): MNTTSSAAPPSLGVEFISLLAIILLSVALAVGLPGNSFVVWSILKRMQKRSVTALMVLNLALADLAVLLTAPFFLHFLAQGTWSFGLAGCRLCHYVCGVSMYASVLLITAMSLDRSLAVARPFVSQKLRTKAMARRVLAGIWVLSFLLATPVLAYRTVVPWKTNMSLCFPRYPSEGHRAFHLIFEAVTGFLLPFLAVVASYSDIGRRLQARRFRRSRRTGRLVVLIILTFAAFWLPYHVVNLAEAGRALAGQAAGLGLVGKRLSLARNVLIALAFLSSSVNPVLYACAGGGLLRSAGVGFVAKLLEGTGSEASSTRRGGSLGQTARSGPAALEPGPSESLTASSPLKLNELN
# Procedure: NVS_GPCR_hLTB4_BLT1 is a biochemical, single-readout assay that uses extracted gene-proteins from Human neutrophils in a cell-free assay. Measurements were taken 1 hour after chemical dosing in a 48-well plate.NVS_GPCR_hLTB4_BLT1 is one of one assay component(s) measured or calculated from the NVS_GPCR_hLTB4_BLT1 assay. It is designed to make measurements of radioligand binding, a form of binding reporter, as detected with scintillation counting signals by Filter-based radiodetection technology.Data from the assay component NVS_GPCR_hLTB4_BLT1 was analyzed into 1 assay endpoint. This assay endpoint, NVS_GPCR_hLTB4_BLT1, was analyzed in the positive analysis fitting direction relative to DMSO as the negative control and baseline of activity. Using a type of binding reporter, loss-of-signal activity can be used to understand changes in the binding as they relate to the gene LTB4R. Furthermore, this assay endpoint can be referred to as a primary readout, because the performed assay has only produced 1 assay endpoint. To generalize the intended target to other relatable targets, this assay endpoint is annotated to the gpcr intended target family, where the subfamily is rhodopsin-like receptor.
# Binding assays used specific radioligands (tritiated, iodinated) with non-radioactive competitive displacement ligands in agonist or antagonist protocols (as indicated) and various reference compounds and inhibitors to titrate specific binding to receptors and transporters. Most enzyme assays (CYPs, kinases, phosphatases, proteases, HDACs) used recombinant protein and specific substrates (fluorescence mostly, some colorimetric and radioactive) and inhibitors, followed by a biochemical separation of substrate and product. All assays for the biochemical HTS were initially run in duplicate at a single concentration (10 uM for CYP450 assays and 25 uM for all others). Assay-chemical combinations meeting a pre-defined threshold (e.g., 30% inhibition and other criteria defined below) were then run in singleton concentration-response format with maximum concentration of 20 uM for CYPs and 50 uM for all others. Each assay was run with positive and negative controls, and concurrent controls on every plate. The follow-up (secondary) screen tested active chemical-pairs in concentration series, as well as a few additional assays not tested in the primary screen, some selected negative inactives, and several cases re-run in the concentration series for confirmatory purposes.
# [5] = target: Muscarinic acetylcholine receptor M2 (Homo sapiens) (UniProt P08172); test: NVS_GPCR_hM2: NovaScreen (NVS) G Protein-Coupled Receptor Assay for human Muscarinic, M2 Receptor (AID 2283273)
# Muscarinic acetylcholine receptor M2 (Homo sapiens), sequence (P08172 whole entry, looked up): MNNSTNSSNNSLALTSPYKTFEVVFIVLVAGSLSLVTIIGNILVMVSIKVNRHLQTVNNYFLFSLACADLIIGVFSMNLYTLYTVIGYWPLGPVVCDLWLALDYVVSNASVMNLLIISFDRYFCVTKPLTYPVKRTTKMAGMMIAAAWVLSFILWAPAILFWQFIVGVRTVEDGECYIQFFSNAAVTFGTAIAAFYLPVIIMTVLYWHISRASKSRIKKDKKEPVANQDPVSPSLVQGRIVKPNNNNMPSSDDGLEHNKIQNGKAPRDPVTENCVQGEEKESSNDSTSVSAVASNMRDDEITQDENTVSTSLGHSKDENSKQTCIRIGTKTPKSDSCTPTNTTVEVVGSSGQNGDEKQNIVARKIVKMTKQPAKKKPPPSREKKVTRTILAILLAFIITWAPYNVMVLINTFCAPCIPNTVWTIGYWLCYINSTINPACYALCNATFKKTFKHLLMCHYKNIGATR
# In short: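 Cell-free radioligand binding using membranes from CHO cells expressing the receptor; filter-based scintillation counting after 1 hour of compound exposure. Loss of specific binding relative to DMSO baseline; primary screen at 25 uM in duplicate, actives then run in concentration series.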
# [6] = target: human Muscarinic, M4 Receptor, CHRM4 (gene 1132) (UniProt P08173); test: NVS_GPCR_hM4: NovaScreen (NVS) G Protein-Coupled Receptor Assay for human Muscarinic, M4 Receptor (AID 2283274)
# human Muscarinic, M4 Receptor, CHRM4 (gene 1132), sequence (P08173 whole entry, looked up): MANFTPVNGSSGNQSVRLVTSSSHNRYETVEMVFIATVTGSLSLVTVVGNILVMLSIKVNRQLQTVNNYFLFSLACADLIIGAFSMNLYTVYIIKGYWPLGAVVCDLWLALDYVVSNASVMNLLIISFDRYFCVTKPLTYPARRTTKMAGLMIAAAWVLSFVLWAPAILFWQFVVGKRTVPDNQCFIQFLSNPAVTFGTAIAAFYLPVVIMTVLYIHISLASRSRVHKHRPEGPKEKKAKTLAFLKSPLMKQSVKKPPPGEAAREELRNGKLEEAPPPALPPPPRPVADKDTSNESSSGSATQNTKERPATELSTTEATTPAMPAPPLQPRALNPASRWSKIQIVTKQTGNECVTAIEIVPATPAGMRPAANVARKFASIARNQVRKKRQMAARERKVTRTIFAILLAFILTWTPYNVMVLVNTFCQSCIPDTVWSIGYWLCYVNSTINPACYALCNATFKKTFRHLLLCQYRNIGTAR
# In short: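 Cell-free radioligand displacement using CHO-derived human M4 receptor protein, 1 h after dosing; bound radioactivity by filtration and scintillation counting. Primary screen single 25 uM duplicate, actives followed in concentration series.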
# [7] = target: human Neuropeptide Receptor Y1 (NPY1), NPY1R (gene 4886) (UniProt P25929); test: NVS_GPCR_hNPY1: NovaScreen (NVS) G Protein-Coupled Receptor Assay for human Neuropeptide Receptor Y1 (NPY1) (AID 2283276)
# human Neuropeptide Receptor Y1 (NPY1), NPY1R (gene 4886), sequence (P25929 whole entry, looked up): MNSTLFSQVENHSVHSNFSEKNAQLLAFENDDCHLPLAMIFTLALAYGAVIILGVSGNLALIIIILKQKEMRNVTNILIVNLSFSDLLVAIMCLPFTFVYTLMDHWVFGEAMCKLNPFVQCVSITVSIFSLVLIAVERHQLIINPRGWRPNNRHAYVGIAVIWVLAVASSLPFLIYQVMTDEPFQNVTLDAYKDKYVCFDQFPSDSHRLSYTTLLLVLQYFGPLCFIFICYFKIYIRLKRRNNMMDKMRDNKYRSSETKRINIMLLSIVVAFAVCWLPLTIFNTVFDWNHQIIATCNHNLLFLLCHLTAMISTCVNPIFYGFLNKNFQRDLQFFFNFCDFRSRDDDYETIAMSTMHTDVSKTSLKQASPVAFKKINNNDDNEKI
# In short: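 Cell-free radioligand binding using receptor extracted from SK-N-MC cells, 1 h incubation, filter-based scintillation counting. Primary screen single concentration 25 uM in duplicate; actives followed in concentration series. Loss of bound signal scored versus DMSO.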
# [8] = target: Muscarinic acetylcholine receptor M1 (Homo sapiens) (UniProt P11229); test: NVS_GPCR_hM1: NovaScreen (NVS) G Protein-Coupled Receptor Assay for human Muscarinic, M1 Receptor (AID 2283270)
# Muscarinic acetylcholine receptor M1 (Homo sapiens), sequence (P11229 whole entry, looked up): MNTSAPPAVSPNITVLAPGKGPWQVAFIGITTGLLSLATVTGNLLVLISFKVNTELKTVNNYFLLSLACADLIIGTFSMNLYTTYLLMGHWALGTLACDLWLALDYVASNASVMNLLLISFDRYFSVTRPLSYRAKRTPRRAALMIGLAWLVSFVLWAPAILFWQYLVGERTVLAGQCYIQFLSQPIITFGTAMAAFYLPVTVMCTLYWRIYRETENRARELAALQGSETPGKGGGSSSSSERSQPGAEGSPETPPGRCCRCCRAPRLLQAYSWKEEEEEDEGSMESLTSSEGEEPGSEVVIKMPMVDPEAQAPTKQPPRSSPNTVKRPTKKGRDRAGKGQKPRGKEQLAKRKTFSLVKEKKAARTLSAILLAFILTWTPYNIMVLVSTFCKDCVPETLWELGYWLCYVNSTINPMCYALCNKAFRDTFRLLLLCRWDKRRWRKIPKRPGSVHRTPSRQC
# In short: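 Cell-free radioligand displacement using membrane protein extracted from CHO cells, read by filter-based scintillation counting 1 h after dosing. Loss of bound signal fitted versus DMSO; primary screen single concentration 25 uM in duplicate, actives followed by concentration series.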
# [9] = target: Muscarinic acetylcholine receptor M3 (Homo sapiens) (UniProt P20309); test: NVS_GPCR_hM3: NovaScreen (NVS) G Protein-Coupled Receptor Assay for human Muscarinic, M3 Receptor (AID 2283272)
# Muscarinic acetylcholine receptor M3 (Homo sapiens), sequence (P20309 whole entry, looked up): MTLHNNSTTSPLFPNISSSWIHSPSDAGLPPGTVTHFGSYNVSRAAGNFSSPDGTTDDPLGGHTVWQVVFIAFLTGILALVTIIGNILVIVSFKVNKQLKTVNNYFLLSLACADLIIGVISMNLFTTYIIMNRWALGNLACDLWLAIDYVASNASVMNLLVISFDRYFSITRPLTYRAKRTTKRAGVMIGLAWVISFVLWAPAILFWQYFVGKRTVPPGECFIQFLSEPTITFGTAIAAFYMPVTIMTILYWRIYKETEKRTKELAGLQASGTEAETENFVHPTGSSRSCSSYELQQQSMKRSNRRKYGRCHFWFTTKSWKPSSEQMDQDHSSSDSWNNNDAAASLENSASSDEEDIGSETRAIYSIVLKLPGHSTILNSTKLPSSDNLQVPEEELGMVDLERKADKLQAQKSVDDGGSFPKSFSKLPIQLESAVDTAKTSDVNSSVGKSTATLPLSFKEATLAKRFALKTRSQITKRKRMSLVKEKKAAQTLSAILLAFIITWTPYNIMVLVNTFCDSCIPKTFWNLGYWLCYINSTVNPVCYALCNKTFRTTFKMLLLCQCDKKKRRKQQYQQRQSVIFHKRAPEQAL
# In short: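 Radioligand displacement binding on human M3 receptor in CHO-derived membranes, 1 h incubation, filter-based scintillation counting. Primary screen in duplicate at 25 uM; actives followed up in concentration series; loss of signal versus DMSO.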
# [10] = target: human Histamine 1 Receptor (H1), HRH1 (gene 3269) (UniProt P35367); test: NVS_GPCR_hH1: NovaScreen (NVS) G Protein-Coupled Receptor Assay for human Histamine 1 Receptor (H1) (AID 2283268)
# human Histamine 1 Receptor (H1), HRH1 (gene 3269), sequence (P35367 whole entry, looked up): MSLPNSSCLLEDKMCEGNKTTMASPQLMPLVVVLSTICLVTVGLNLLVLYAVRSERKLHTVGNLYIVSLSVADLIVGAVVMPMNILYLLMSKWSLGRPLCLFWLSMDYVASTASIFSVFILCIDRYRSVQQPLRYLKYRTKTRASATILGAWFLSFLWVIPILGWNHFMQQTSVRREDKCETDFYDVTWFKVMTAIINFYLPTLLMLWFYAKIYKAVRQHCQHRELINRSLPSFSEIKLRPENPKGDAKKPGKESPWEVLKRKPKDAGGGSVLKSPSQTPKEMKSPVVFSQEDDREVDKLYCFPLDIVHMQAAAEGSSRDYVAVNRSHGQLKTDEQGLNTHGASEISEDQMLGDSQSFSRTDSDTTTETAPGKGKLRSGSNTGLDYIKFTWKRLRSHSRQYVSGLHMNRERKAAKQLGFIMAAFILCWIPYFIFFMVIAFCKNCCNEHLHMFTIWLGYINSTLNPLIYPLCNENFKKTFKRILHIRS
# In short: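 Cell-free radioligand displacement at human H1 receptor, 1 h, filter scintillation counting; primary screen 25 uM in duplicate, hits in concentration series; loss of binding fitted vs DMSO.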
structure (smiles),measurement,setting,value
COc1ccc(OC(F)(F)F)cc1CN[C@H]1CCCN[C@H]1c1ccccc1,AC50,[1],25 µM (active)
same,AC50,[2],9.18 µM (active)
CCc1cc(C2=C(C(=O)O)N(c3ccccc3C(F)(F)F)S(=O)(=O)c3ccccc32)cc2c1OCO2,AC50,[3],0.442 µM (active)
same,AC50,[4],17.1 µM (active)
NC(=Nc1ccccc1)Nc1ccccc1,AC50,[5],19.8 µM (active)
same,AC50,[6],14.9 µM (active)
Oc1ccc(O)cc1,AC50,[7],10.8 µM (active)
CN(C)C(=O)NC1(c2ccccc2)CCN(CCC[C@]2(c3ccc(Cl)c(Cl)c3)CCCN(C(=O)c3ccccc3)C2)CC1,AC50,[8],2.02 µM (active)
same,AC50,[9],3.84 µM (active)
same,AC50,[5],2.41 µM (active)
same,AC50,[6],3.46 µM (active)
same,AC50,[2],2.01 µM (active)
O=C(NS(=O)(=O)/C=C/c1cccs1)c1ccc(F)cc1Br,outcome,[3],inactive
CO[C@@H]1COCC[C@@H]1N[C@@H]1CC[C@@](C(=O)N2CCc3ncc(C(F)(F)F)cc3C2)(C(C)C)C1,AC50,[5],12.3 µM (active)
same,AC50,[6],25 µM (active)
O=C(O)c1[nH]n(-c2ccc(S(=O)(=O)O)cc2)c(=O)c1N=Nc1ccc(S(=O)(=O)O)cc1,AC50,[1],19.2 µM (active)
same,outcome,[9],inactive
same,outcome,[5],inactive
Cn1cnc2c1c(=O)[nH]c(=O)n2C,outcome,[1],inactive
same,outcome,[6],inactive
NCCOCCOCCN,outcome,[3],inactive
CCC(C)N(C)C(=O)c1cc2ccccc2c(-c2ccccc2Cl)n1 (stereo not drawn),AC50,[10],15.9 µM (active)
CCCCCCCCCCCCCCOS(=O)(=O)O,AC50,[10],28.1 µM (active)
same,AC50,[1],5.18 µM (active)
same,AC50,[8],25 µM (active)
same,AC50,[9],25 µM (active)
same,AC50,[6],31.9 µM (active)
same,AC50,[2],16.5 µM (active)

# Reference: PubChem BioAssay (EPA / NIEHS)
